Only some compounds are listed: those with a hit (about 12% of all), similar ones and a draw of the others.
Sm TGR block – blocks Schistosoma mansoni thioredoxin glutathione reductase; Q962Y6; purified TGR, DTNB reduction, TNB absorbance 405 nm; Potency, µM (series often up to 114 µM), actives largely listed as inhibitors; 360,000 compounds, 3% hits; AID 485364; active means well fitted inhibition curve with a large enough effect; inconclusive means small, poorly fitted or top-dose-only effect; inactive means no such curve, though single readings can be large or run the other way; further: nearly all actives have a fitted effect of over 60% in size
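TGR 20 nM + NADPH 100 uM (dispensed conc.), cpd preinc 15 min RT; start with NADPH (500 uM addition) then DTNB (15 mM addition). Kinetic TNB absorbance, 405 nm filter. Four-parameter Hill fit across titration.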
Shiga toxin inh – inhibitors of Shiga toxin in Vero cells | Vero cells, Shiga toxin protein synthesis inhibition reporter | inhibition, % at 38.7 µM | 290,000 compounds, 9.2% hits | AID 2315; in the data active means inhibition mostly above about 28%, no sharp cut-off; inactive means mostly below about 43%
FMDV inh – foot and mouth disease virus antiviral activity; FMDV antiviral cell-based qHTS; Potency, µM (doses to about 57.9 µM), hits mostly inhibitors; 410,000 compounds, 1.2% hits; AID 1159524; calls by dose curve; tested in HEK293T cells; further: read-out not given here; nearly all actives have a fitted effect of over 45% in size
Cycloheximide cs – counter-screen hit for Shiga toxin inhibitors, cycloheximide; cell reporter, cycloheximide protein synthesis inhibition counterscreen; max response, %; 300,000 compounds, 12% hits; AID 2314; in the data active means max response mostly above about 13%, no sharp cut-off; inactive means mostly below about 14%; further: read at 38.3 µM for the half of the compounds with a filed dose
Large screens that a line does not name were inactive.

N=C1C(c2nc3ccccc3[nH]2)=C(O)CN1C1CCCCC1	Shiga toxin inh 55, Cycloheximide cs 31
CS(=O)(=O)Nc1ccc([N+](=O)[O-])cc1OC1CCCCC1	none (no result: Sm TGR block, Shiga toxin inh, Cycloheximide cs)
CCOC(=O)c1cc(S(=O)(=O)N2CCN(c3ccccc3OC)CC2)[nH]n1	none (no result: Shiga toxin inh, Cycloheximide cs)
CC(=O)N1c2ccc(S(=O)(=O)N3CCCCCC3)cc2CC1C(=O)NCc1cccc(C)c1 (stereo not given)	none (no result: Shiga toxin inh, Cycloheximide cs)
O=C(N/N=C/c1ccc[nH]1)c1ccc2c(c1)OCO2	Shiga toxin inh 109, Cycloheximide cs 37
Cc1cc2n(n1)CCC(=O)N2Cc1ccc(C(=O)Nc2ccc(F)cc2F)cc1	none (no result: Shiga toxin inh, Cycloheximide cs)
CCn1c2c(c(=N)c3c1CCC3)CCCC2	none
CCOCCCNc1nc2ccccc2[nH]1	Cycloheximide cs 12
O=C(NCCCN1CCCC1=O)Nc1ccc(F)c(Cl)c1	Cycloheximide cs 47
c1ccc2[nH]c(CCCCCc3nc4ccccc4[nH]3)nc2c1	none (no result: Sm TGR block, Shiga toxin inh, Cycloheximide cs)
Cc1ccccc1-c1nnc(-c2ccccc2)o1	Shiga toxin inh 95, Cycloheximide cs 35
Cc1c(/C=C/C(=O)c2ccc(C(C)C)cc2)cnn1C	Shiga toxin inh 133, Cycloheximide cs 40 (no result: Sm TGR block)
COc1ccc(O)c(-c2cc(-c3ccc(F)cc3)n[nH]2)c1	Shiga toxin inh 116, Cycloheximide cs 50
Cc1ccc(C(=O)CCC(=O)O)cc1	Sm TGR block inconclusive (no result: FMDV inh)
CC(=O)N1CCC(=NNC(=O)c2cc3ccccc3cc2O)CC1	none
Cc1cc(C)cc(NC(=O)CN2C(=O)c3ccccc3Sc3ccc(C(=O)N4CCCC4)cc32)c1	none (no result: Shiga toxin inh, Cycloheximide cs)
COc1ccc(Nc2nc(-c3cccc(OC)c3O)nc3ccccc23)cc1	Shiga toxin inh 50.4, Cycloheximide cs 33.1
Cc1ccc(CN2CCN(/N=C/c3ccccc3)CC2)cc1	none
O=C(N=Nc1c(O)[nH]c2ccccc12)c1cccc(S(=O)(=O)N2CCCCC2)c1	Shiga toxin inh 63, Cycloheximide cs 12
COc1cccc(NC(=O)C(=O)N2CCOCC2)c1	Shiga toxin inh 50, Cycloheximide cs 41
COC(=O)c1cc(OC)c(OC)cc1NC(=O)Nc1ccc(OC)cc1	none
COc1cc(OC)c(NC(=O)c2cc(C(C)=O)n3ccccc23)cc1Cl	none (no result: Shiga toxin inh, Cycloheximide cs)
CNCC(O)c1cccc(O)c1 (stereo not given)	none (no result: Sm TGR block, Shiga toxin inh, Cycloheximide cs)
Cc1oc(-c2ccccc2NC(=O)C2CCCO2)nc1CNC(=O)c1cc(F)c(F)cc1F (stereo not given)	none (no result: Sm TGR block, Shiga toxin inh, Cycloheximide cs)
Cc1cccc(C(=O)Nc2ccc3ccccc3c2)c1	Shiga toxin inh 91.6, Cycloheximide cs 52.4
CC(C)N(C(=O)Cn1cc(SCC(=O)Nc2ccccc2F)c2ccccc21)C(C)C	none (no result: Shiga toxin inh, Cycloheximide cs)
COc1cccc(CNC(=O)CNS(=O)(=O)c2ccc3nc(C)sc3c2)c1	none (no result: Shiga toxin inh, Cycloheximide cs)
COc1cc(OC)c(NC(=O)Cn2cnc3nc4c(cc3c2=O)CCCC4)cc1Cl	none (no result: Shiga toxin inh, Cycloheximide cs)
O=C1/C(=C/c2ccc(O)cc2)SC(=S)N1CC1CCCO1 (stereo not given)	Shiga toxin inh 40, Cycloheximide cs 36
CN(C(=O)c1ccc(COc2ccccc2Br)o1)c1ccccc1	Shiga toxin inh 27.0, Cycloheximide cs 15.3
O=C(NCCCN1CCCC1=O)Nc1ccc(Cl)cc1Cl	Cycloheximide cs 16
COc1ccc(C2CCCN2C(=S)Nc2ccc(C)cc2Cl)cc1OC (stereo not given)	Shiga toxin inh 63.8
COC(=O)c1c(SC)nc2ccccc2c1OCc1ccccc1C	FMDV inh inconclusive (no result: Shiga toxin inh, Cycloheximide cs)
COc1cccc(N2CCN(C3C(=O)c4ccccc4N3C(C)=O)CC2)c1 (stereo not given)	Sm TGR block inconclusive (no result: Shiga toxin inh, Cycloheximide cs)
c1csc(-c2ccc3ccccc3n2)c1	Cycloheximide cs 33
Cc1ccccc1OCc1nc(-c2cccnc2)no1	Sm TGR block 40µM
CC(C)=CCCC1(C)C=Cc2c(O)c3c(c(CC=C(C)C)c2O1)OC12C(=CC4CC1C(C)(C)OC2(C/C=C(/C)C(=O)O)C4O)C3=O (stereo not given)	FMDV inh 10µM (no result: Sm TGR block, Shiga toxin inh, Cycloheximide cs)
NC(=O)c1c(NC(=O)c2ccncc2)sc2c1CCCCCC2	Cycloheximide cs 12
COc1ncccc1-c1nnn(-c2ccccc2)n1	Shiga toxin inh 55, Cycloheximide cs 43
CCC(Sc1ncccc1C(=O)Oc1ccccc1Cl)C(=O)Nc1ccccc1OC (stereo not given)	none (no result: Shiga toxin inh, Cycloheximide cs)
CCOc1ccc(OC(=O)c2c(-c3ccccc3Cl)noc2C)cc1	FMDV inh 39.8µM (no result: Shiga toxin inh, Cycloheximide cs)
CCCCOC(=O)c1ccc(OC(=O)c2sc3ncn(Cc4cccc(F)c4)c(=O)c3c2C)cc1	none (no result: Shiga toxin inh, Cycloheximide cs)
Cc1cnc(C)c(-c2cccc3c2OC(CNC(=O)/C=C/c2ccncc2)C3)n1 (stereo not given)	none (no result: Sm TGR block, Shiga toxin inh, Cycloheximide cs)
COc1ccc(C)cc1NC(=O)CSc1nc(=O)n(Cc2ccncc2)c2c1CCC2	none (no result: Shiga toxin inh, Cycloheximide cs)
Cc1c(/C=C/C(=O)c2ccccc2)cnn1C	Shiga toxin inh 180, Cycloheximide cs 53
CCn1cc(S(=O)(=O)c2ccc(C)cc2)[nH]c1=O	none
Cc1cc(N(C)C)ccc1N=Nc1ccc(N)cc1	none (no result: Sm TGR block, Shiga toxin inh, Cycloheximide cs)
O=C(c1cccs1)N(Cc1cccnc1)c1nc2ccc(F)cc2s1	FMDV inh inconclusive (no result: Shiga toxin inh, Cycloheximide cs)
Fc1ccc(/C=N/Nc2cc(N3CCOCC3)ncn2)cc1	none
Cc1ccc2nc(/C(C#N)=C\c3ccc(Oc4ccc(C(F)(F)F)cc4[N+](=O)[O-])cc3)[nH]c2c1	Shiga toxin inh 79, Cycloheximide cs 31
COC(=O)c1cc(NC(=O)c2cccc(Cl)c2)c(=O)oc1/C=C/Nc1cc(C)cc(C)c1	Shiga toxin inh 57 (no result: FMDV inh)
Cc1cc2c(cc1S(=O)(=O)N(CCN(C)C)Cc1ccccc1)OCC(=O)N2	none (no result: Shiga toxin inh, Cycloheximide cs)
COc1ccc(C(=O)Nc2ccccc2NC(=O)c2ccco2)cc1OC	none
O=C1CCN(Cc2cccc(C(F)(F)F)c2)CCN1Cc1ccccn1	none (no result: Sm TGR block, Shiga toxin inh, Cycloheximide cs)
Cc1nn(-c2ccccc2)c(C)c1C(=O)OCC(=O)NCc1ccco1	Sm TGR block 17.8µM
O=C(c1ccc2c(c1)N(Cc1ccccc1)C(=O)c1ccccc1S2(=O)=O)N1CCc2ccccc21	none (no result: Shiga toxin inh, Cycloheximide cs)
COCCCNC(=O)Nc1ccc(Br)cc1Cl	Shiga toxin inh 49, Cycloheximide cs 37
O=c1c2ccccc2nnn1COc1cccc2ccccc12	Shiga toxin inh 143.2, Cycloheximide cs 45.4
O=[N+]([O-])c1ccc2nc(-c3ccccc3)oc2c1	Shiga toxin inh 71, Cycloheximide cs 26
Cc1cc(O)c(C(C[N+](=O)[O-])c2ccc(Cl)cc2Cl)c(=O)o1 (stereo not given)	Sm TGR block 50µM
O=C(Nc1ccccc1F)c1ccc(Cn2cc(Cl)cn2)cc1	Cycloheximide cs 27.8
Cc1ccc(-n2nc3c(=O)n(CC(=O)NCC(C)c4ccccc4)nc(C)c3c2C)cc1 (stereo not given)	FMDV inh inconclusive (no result: Shiga toxin inh, Cycloheximide cs)
CCCNC(=O)c1cc2n(n1)CCCN(Cc1ccc(F)cc1)C2=O	none (no result: Shiga toxin inh, Cycloheximide cs)

Source: PubChem
